Holding throughout (experiment): PBM binding z-score (relative to random genomic background probes); higher = stronger binding; sequences stand for … in GC…GCGATTGACAGCGTAGAATGAAGG
Assay [1] deals with PPARg:RXRa DBDmut IVT, anti-RXR (DBD mutation: RXRa K156A/R161A, NR concentration 270 nM, RXRa partner concentration 90 nM). Put shortly: (§1)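 On custom Agilent 4×180K arrays, double-stranded probes with 34-nt variable regions carried direct-repeat seeds, single-nucleotide variants, half-site ablations or random human genomic background. Ligand-free nuclear receptor dimers were applied for 1 h, and binding was read with antibodies against each partner (one per run). Binding z-scores come from regression-normalized fluorescence, with the random background probes as reference.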

In assay [2] the test system is PPARg:RXRa IVT, anti-PPARg (NR concentration 270 nM, RXRa partner concentration 90 nM). Put shortly: as §1
The test system of assay [3] is PPARg DBDmut:RXRa IVT, anti-PPARg (DBD mutation: PPARg1 K132A/R137A, NR concentration 270 nM, RXRa partner concentration 90 nM). Put shortly:
as §1

The subject of assay [4] is PPARg DBDmut IVT, anti-PPARg (DBD mutation: PPARg1 K132A/R137A, NR concentration 270 nM). Put shortly: as §1
The test system of assay [5] is PPARg homodimer (NR concentration 180 nM). Put shortly: as §1
Assay [6] has as its system PXR:RXRa (NR concentration 270 nM, RXRa partner concentration 90 nM). Put shortly:
as §1

Assay [7] deals with PXR homodimer (NR concentration 270 nM). Put shortly: as §1
Assay [8] relates to RARa:RXR (NR concentration 270 nM, RXRa partner concentration 90 nM). In outline: as §1
Assay [9] relates to RARa homodimer (NR concentration 270 nM). In outline: as §1
In assay [10] the test system is RARb:RXRa (NR concentration 270 nM, RXRa partner concentration 90 nM). Put shortly: as §1
Assay [11] relates to RARb homodimer (NR concentration 270 nM). Put shortly:
as §1

The subject of assay [12] is RARg:RXRa (NR concentration 270 nM, RXRa partner concentration 90 nM). Put shortly:
as §1

Assay [13] deals with RARg homodimer (NR concentration 270 nM). Put shortly: as §1
Assay [14] deals with RXRa DBDmut IVT, anti-RXR (DBD mutation: RXRa K156A/R161A, NR concentration 90 nM). Put shortly:
as §1

The test system of assay [15] is RXRa homodimer (NR concentration 180 nM). In outline: as §1
Assay [16] concerns THRa:RXRa (NR concentration 90 nM, RXRa partner concentration 90 nM). In outline:
as §1

In assay [17] the test system is THRa homodimer (NR concentration 90 nM). Put shortly: as §1
For assay [18], the system named is VDR:RXRa (NR concentration 270 nM, RXRa partner concentration 90 nM). Put shortly:
as §1

Assay [19] concerns VDR homodimer (NR concentration 270 nM). Put shortly:
as §1

In the case of ACTAGCAGGACAAGGGTCACTCAAGATTAGTCCG, the PBM binding z-score was 0.93 in assay [1]; 3.2 in [2]; -0.0211 in assay [3]; -0.445 in assay [4]; 2.71 in assay [5]; 3.31 in [6]. Besides, the PBM binding z-score in [7] is 0.0433; in assay [8], 4.23; in assay [9], 0.605; in [10], 3.47; in [11], 3.75; in assay [12], 4.12. Besides, the PBM binding z-score in [13] worked out at 3.61; in assay [14], 0.928; in assay [15], 3.68; in assay [16], 3.04; in assay [17], 0.529; in assay [18], 3.05. In assay [19], the PBM binding z-score came to 2.01.

As for CCTTACGGGTAAAGGTTATAGCACGGGTGGTACG, the PBM binding z-score is -0.138 in assay [1]; 1.7 in assay [2]; -0.079 in assay [3]; -0.348 in assay [4]; 1.08 in [5]; 1.1 in [6]. Also, the PBM binding z-score is 0.1 in assay [7]; 2.04 in assay [8]; 0.398 in assay [9]; 1.82 in assay [10]; 1.5 in assay [11]; 2.02 in assay [12]. The PBM binding z-score was 1.06 in assay [13]; -1.08 in assay [14]; 2.34 in assay [15]; 1.31 in assay [16]; 0.0229 in [17]; 0.723 in assay [18]. The PBM binding z-score in assay [19] stood at 0.43.

For AGTCATAGTTCAGGACGAGGTAACGTAAAGCACG, the PBM binding z-score in assay [1] was -0.922; in [2], 0.674; in [3], 0.901; in [4], 0.714; in [5], 0.947; in assay [6], 1.13. Also, the PBM binding z-score in assay [7] amounted to 0.0157; in [8], 1.31; in assay [9], 0.185; in assay [10], 2.59; in [11], 1.82; in [12], 2.66. Also, the PBM binding z-score in [13] is 2.61; in assay [14], 0.51; in assay [15] it was 1.39; in assay [16], 3.35; in [17], 1.67; in [18] it was 0.92. The sequence also came in with a PBM binding z-score in assay [19] of 0.515.

Regarding CGAACTAGGTCAAGGACAGTTAATCTCCGCACGC, the PBM binding z-score stood at 8.24 in [1]; 8.35 in assay [2]; 2.25 in [3]; 0.939 in [4]; 1.62 in assay [5]; 1.5 in [6]. In addition, the PBM binding z-score in assay [7] was 0.185; in assay [8], 1.87; in assay [9], 0.669; in assay [10], 3.76; in assay [11], 3.38; in assay [12] it was 3.88. The PBM binding z-score was found to be 4.87 in assay [13]; 1.65 in assay [14]; 2.89 in [15]; 3.09 in assay [16]; 2.12 in assay [17]; 0.602 in assay [19].

On to AGTCAAAGTTCAGGACGAGCTAACGTAAAGCACG, for which the PBM binding z-score in assay [1] was -0.565; in assay [2], 1.33; in assay [3] it was 0.323; in assay [4], -0.197; in assay [5] it was 1.5; in assay [6], 1.98. In addition, the PBM binding z-score in assay [7] was found to be 0.743; in assay [8] it was 1.88; in [9] it was 0.728; in assay [10], 4.11; in assay [11] it was 2.77; in [12], 4.22. The PBM binding z-score in [13] was 4.84; in assay [14] it was 2.68; in assay [15], 2.83; in assay [16], 1.95; in assay [17], 0.278; in assay [18], 1.8. In assay [19], this sequence returned a PBM binding z-score of 1.5.

TCATATAGGTAATACAGGTGCAAGTCGGCATCTA: the PBM binding z-score came to 3.87 in assay [1]; 2.67 in assay [2]; 1.02 in assay [3]; 0.643 in assay [4]; 0.337 in assay [5]; 1.07 in assay [6]. Moreover, the PBM binding z-score in assay [7] amounted to 0.613; in [8] it was 0.828; in [9], 1.43; in assay [10], 0.563; in assay [11] it was 0.266; in assay [12], 0.587. Also, the PBM binding z-score was 0.617 in [13]; 1.65 in assay [14]; 0.938 in assay [15]; 1.16 in [16]; -0.0511 in assay [17]; 1.91 in assay [18]. The PBM binding z-score in assay [19] was determined as 1.03.

Consider TCTCGGAGGACACGAAGGTCATAGCTTTCCAGAG, for which the PBM binding z-score is 1.58 in assay [1]; 1.77 in assay [2]; -0.131 in assay [3]; -1.04 in assay [4]; 1.95 in assay [5]; 3.8 in assay [6]. Besides, the PBM binding z-score in assay [7] is 3.5; in assay [8], 3.59; in [9] it was 0.346; in assay [10] it was 3.62; in assay [11], 3.93; in assay [12], 4.04. The PBM binding z-score in [13] was found to be 4.13; in assay [14], 1.41; in assay [15], 3.28; in assay [16], 3.55; in assay [17] it was 1.66; in assay [18] it was 4.04. For the same sequence, the PBM binding z-score in assay [19] was determined as 3.09.
